PLC-beta3 inh = human PLC-beta3 inhibitors, primary screen, biochemical, fluorescence; 1-phosphatidylinositol 4,5-bisphosphate phosphodiesterase beta-3 (Homo sapiens), Q01970; Purified PLC-beta3, fluorogenic substrate; inhibition, % at 12.2 µM; 370,000 tested, 0.18% active; AID 720704, 2013; in the data active = inhibition above about 11%;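 also: 0% = median of compound wells on plate and 100% = full blocker control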
PLC-gamma1 inh = PLC-gamma1 enzyme inhibitors, primary screen, biochemical, fluorescence, purified enzyme | inhibition, % at 12.2 µM | 370,000 tested, 0.84% active | fluorogenic substrate | AID 720700, 2013
ADAM17 inh = ADAM17 inhibitors, primary screen, biochemical, QFRET | Disintegrin and metalloproteinase domain-containing protein 17 (Homo sapiens), P78536 | recombinant ADAM17, EDANS/DABCYL FRET peptide cleavage | inhibition, % at 6.95 µM | 370,000 tested, 0.83% active;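 active = inhibition above the mean of compounds lying between control limits plus 3 SD, set per campaign, cut at about 8.5% in these data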;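 also: 0% = DMSO-only wells as the low control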
KLK7 zymogen act = proKLK7 zymogen activators, primary screen, biochemical, fluorescence intensity | AID 652039, 2013 | purified proKLK7, EDANS-DABCYL substrate fluorescence; 100% is mature enzyme control, 0% vehicle | activation, % at 7 µM | Kallikrein-7 (Homo sapiens), P49862 | 370,000 tested, 0.9% active;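 active = activation above the mean of all tested compounds plus 3 SD, computed per campaign excluding outliers beyond control limits, cut at about 13% in these data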
ADAM10 inh = human ADAM10 inhibitors, primary screen, biochemical, QFRET, HTS; Disintegrin and metalloproteinase domain-containing protein 10 (Homo sapiens), O14672; recombinant ADAM10, EDANS/DABCYL FRET peptide cleavage, 3 h; inhibition, % at 7 µM; 370,000 tested, 0.62% active;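 active = inhibition above a per-campaign cutoff equal to the mean of compounds falling between control-based bounds plus 3 SD, cut at about 20% in these data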;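 also: 0% = DMSO wells while the 100% control is not disclosed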
ADAM10 confirm = human ADAM10 inhibitors, confirmation, biochemical, QFRET, triplicate. shares compounds with ADAM10 inh. ADAM10 QFRET peptide cleavage, EDANS fluorescence. inhibition, % at 6.95 µM. 2,100 tested, 1% active. AID 743208, 2013;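 active = inhibition above about 20% chosen separately for each screening run, limit read from the data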;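 also: 0% = DMSO wells and 100% = marimastat wells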
ADAM17 counter = ADAM17 inhibitors, counter-screen for ADAM10 exosite inhibitor project, biochemical, QFRET, high throughput. inhibition, % at 6.95 µM. AID 743214, 2013. ADAM17 QFRET peptide cleavage, EDANS fluorescence. 2,100 tested, 0.5% active. shares compounds with ADAM10 inh;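 active = mean triplicate inhibition above the solvent-only control wells' mean plus 3 SD, cut at about 12% in these data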;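 also: 0% = DMSO wells and 100% = marimastat wells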
ADAM10 counter = ADAM10 inhibitors, counter-screen for ADAM17 exosite inhibitor project, biochemical, FRET, human ADAM10; shares compounds with ADAM17 inh; recombinant ADAM10, EDANS/DABCYL FRET peptide cleavage, 3 h; inhibition, % at 6.95 µM; 2,900 tested, 47% active; AID 743256, 2014;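 active = mean inhibition over the triplicate runs exceeds the activity threshold set in the earlier primary screen, cut at about 20% in these data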;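 also: 0% = DMSO wells and 100% = marimastat wells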
ADAM17 confirm = ADAM17 inhibitors, hit retest, confirmation, biochemical, QFRET peptide cleavage | shares compounds with ADAM17 inh | recombinant ADAM17, EDANS/DABCYL QFRET peptide cleavage | inhibition, % at 6.95 µM | 2,900 tested, 65% active;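 active = mean inhibition across replicates above the hit cutoff set in the primary screen, cut at about 8.5% in these data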;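 also: 0% = DMSO wells and 100% = marimastat wells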
PLCg1 ctr = PLC-gamma1 enzyme inhibitors, counter-screen for PLC-beta3 inhibitor project, biochemical, fluorescence; shares compounds with PLC-gamma1 inh; purified PLC-gamma1, fluorogenic substrate; inhibition, % at 12.3 µM; 3,300 tested, 3.1% active; AID 743258, 2014
PLCb3 confirm = PLC-beta3 inhibitor confirmation, biochemical, fluorescence, purified enzyme; shares compounds with PLC-gamma1 inh; inhibition, % at 12.3 µM; AID 743261, 2014; fluorogenic substrate fluorescence; 3,300 tested, 1% active; in the data active = inhibition above about 11%
The depositor's hits bear a star; · = no result shown. The list is not random: actives were taken first. Their share in the collection is about 2.9%. Rule as the data show it, unless noted: active = inhibition above about 9.5%; inactive = the rest.

SMILES	PLC-beta3 inh	PLC-gamma1 inh	ADAM17 inh	KLK7 zymogen act	ADAM10 inh	ADAM10 confirm	ADAM17 counter	PLCg1 ctr	PLCb3 confirm	others
CCOC(=O)C1=CN(Cc2cccc(F)c2)S(=O)(=O)NC1CCc1ccccc1 (stereo not drawn)	3	6	12*	0	21*	9	3	·	·	ADAM10 counter=51*;ADAM17 confirm=20*
CN(C)c1ccc(-c2csc(C(O)c3ccccc3)n2)cc1 (stereo not drawn)	-1	-2	1	0	-2	·	·	·	·
Cn1c(=O)c2c(nc(N/N=C/c3cccs3)n2Cc2ccccc2)n(C)c1=O	-6	-27	2	0	-4	·	·	·	·
O=C(NCC1CCN(C(=O)C(=O)c2cc3ccccc3o2)CC1)c1ccncc1	4	0	-3	-1	-3	·	·	·	·
CN(C)c1ccc(C(CN)c2c[nH]c3ccccc23)cc1 (stereo not drawn)	-16	-5	-4	0	-3	·	·	·	·
FC(F)(F)c1cc(CCN2CCNC[C@@H]2CC2CCCCC2)cc(C(F)(F)F)c1	6	7	1	0	-1	·	·	·	·
O=C(CNS(=O)(=O)c1ccc(Cl)s1)N1CCN(c2ccccn2)CC1	-2	-1	-4	0	-11	·	·	·	·
O=C(C(=O)N1CCC(CNC(=O)c2ccccc2F)CC1)c1cc2ccccc2o1	1	-4	-3	0	2	·	·	·	·
CC(CNc1ccc(Cl)cc1)(CNc1ccc(Cl)cc1)[N+](=O)[O-]	2	0	9.9*	0	14	·	·	·	·	ADAM10 counter=25*;ADAM17 confirm=8
Cc1cc(C)cc(OCC(=O)NN2C(=O)c3ccccc3C2=O)c1	-2	-3	-1	0	6	·	·	·	·
COc1ccccc1-n1c(SCC(=O)Nc2ccc(Br)cc2)nc(O)cc1=O	-4	-37	8.7*	0	28*	-1	0	·	·	ADAM10 counter=2;ADAM17 confirm=7
O=C(CCc1nc(-c2ccccc2F)no1)NCCc1cccc(F)c1	-3	-1	2	0	-9	·	·	·	·
Cc1ccc(N2C(=O)c3cccc4cccc(c34)C2=O)cc1	1	1	-1	-1	-1	·	·	·	·
COc1ccccc1Cc1c(-c2ccc(Cl)cc2)nc2ccc(C)cn12	-22	-11	-7	-2	-45	·	·	·	·
COc1ccc(CCN(C(=O)C(F)(F)F)C(C(=O)NC2CCCCC2)c2ccc(C)s2)cc1 (stereo not drawn)	8	11*	9.1*	0	3	·	·	1	-4	ADAM10 counter=-2;ADAM17 confirm=1

Source: PubChem (The Scripps Research Institute Molecular Screening Center)
